Test results reported in article PMC5700166.

Molecular target: T1, GST-Co-NF-kB (Capsaspora owczarzaki, UniProt F1ARL5 200-546)
T1 sequence: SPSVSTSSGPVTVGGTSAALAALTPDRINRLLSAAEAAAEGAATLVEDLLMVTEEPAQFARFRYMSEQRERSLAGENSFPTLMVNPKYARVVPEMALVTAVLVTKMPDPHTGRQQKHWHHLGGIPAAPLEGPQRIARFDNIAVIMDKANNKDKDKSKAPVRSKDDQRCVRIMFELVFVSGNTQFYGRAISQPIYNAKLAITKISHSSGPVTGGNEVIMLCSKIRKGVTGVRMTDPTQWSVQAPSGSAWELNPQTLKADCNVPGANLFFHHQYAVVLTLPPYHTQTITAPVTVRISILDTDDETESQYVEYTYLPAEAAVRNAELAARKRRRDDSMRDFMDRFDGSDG
Assay: protein-binding microarray (PBM); PBM: ~300 nM protein, 6 mM HEPES pH 7.8, 80 mM KCl, 0.5 mM EDTA, 0.5 mM EGTA, 6% glycerol, 35 ng/ul poly-dIdC, 1% milk, 1 h, room temperature; Ap Aiptasia and Nv Nematostella (sea anemones) / Co Capsaspora / Aq Amphimedon (sponge) / Dm Drosophila / Hu human; RHD is the Rel homology domain; high values mean tight binding
Conditions: dsDNA, one strand shown

In order of falling binding signal:
1. CCGATTAACATCAGGTCACCCCATGATGTTAATCGGGTCTTGATTCGCTTGACGCTGCTG  2.51 z-score
2. CCGATTAACATCAGGGCAAAAAATGATGTTAATCGGGTCTTGATTCGCTTGACGCTGCTG  1.84 z-score
3. CCGATTAACATCAAGGGTGGAAATGATGTTAATCGGGTCTTGATTCGCTTGACGCTGCTG  1.66 z-score
4. CCGATTAACATCACCTTCTTTACTGATGTTAATCGGGTCTTGATTCGCTTGACGCTGCTG  1.57 z-score
5. CCGATTAACATCACCAAGTATAGTGATGTTAATCGGGTCTTGATTCGCTTGACGCTGCTG  1.42 z-score
6. CCGATTAACATCACCCATTTCCGTGATGTTAATCGGGTCTTGATTCGCTTGACGCTGCTG  1.41 z-score
7. CCGATTAACATCATCGCGGGTAGTGATGTTAATCGGGTCTTGATTCGCTTGACGCTGCTG  1.37 z-score
8. CCGATTAACATCACCCACGAGGGTGATGTTAATCGGGTCTTGATTCGCTTGACGCTGCTG  1.35 z-score
9. CCGATTAACATCACAATAACGGGTGATGTTAATCGGGTCTTGATTCGCTTGACGCTGCTG  1.26 z-score
10. CCGATTAACATCATGTCGGGTGATGATGTTAATCGGGTCTTGATTCGCTTGACGCTGCTG  1.26 z-score
11. CCGATTAACATCACCCAAAGTTTTGATGTTAATCGGGTCTTGATTCGCTTGACGCTGCTG  1.24 z-score
12. CCGATTAACATCACCCGCTTTATTGATGTTAATCGGGTCTTGATTCGCTTGACGCTGCTG  1.23 z-score
13. CCGATTAACATCACAAATTTTCCTGATGTTAATCGGGTCTTGATTCGCTTGACGCTGCTG  1.2 z-score
14. CCGATTAACATCAAGAGAGAAAGTGATGTTAATCGGGTCTTGATTCGCTTGACGCTGCTG  1.16 z-score
15. CCGATTAACATCAGGGTGTAGTTTGATGTTAATCGGGTCTTGATTCGCTTGACGCTGCTG  1.14 z-score
16. CCGATTAACATCAGCCATATTTGTGATGTTAATCGGGTCTTGATTCGCTTGACGCTGCTG  1.13 z-score
17. CCGATTAACATCAACGTGATTTGTGATGTTAATCGGGTCTTGATTCGCTTGACGCTGCTG  1.11 z-score
18. CCGATTAACATCAGATACCAGGGTGATGTTAATCGGGTCTTGATTCGCTTGACGCTGCTG  1.09 z-score
19. CCGATTAACATCAGGGAGCGGTTTGATGTTAATCGGGTCTTGATTCGCTTGACGCTGCTG  1.07 z-score
20. CCGATTAACATCAGGAAAAAAACTGATGTTAATCGGGTCTTGATTCGCTTGACGCTGCTG  1.06 z-score
21. CCGATTAACATCAGTAGGTGAAGTGATGTTAATCGGGTCTTGATTCGCTTGACGCTGCTG  1.02 z-score
22. CCGATTAACATCATACCTCCCGTTGATGTTAATCGGGTCTTGATTCGCTTGACGCTGCTG  1.01 z-score
23. CCGATTAACATCACCCACGACGATGATGTTAATCGGGTCTTGATTCGCTTGACGCTGCTG  1.01 z-score

Molecular target: T2, GST-Dm-Relish (Drosophila melanogaster, UniProt Q94527 99-473)
T2 sequence: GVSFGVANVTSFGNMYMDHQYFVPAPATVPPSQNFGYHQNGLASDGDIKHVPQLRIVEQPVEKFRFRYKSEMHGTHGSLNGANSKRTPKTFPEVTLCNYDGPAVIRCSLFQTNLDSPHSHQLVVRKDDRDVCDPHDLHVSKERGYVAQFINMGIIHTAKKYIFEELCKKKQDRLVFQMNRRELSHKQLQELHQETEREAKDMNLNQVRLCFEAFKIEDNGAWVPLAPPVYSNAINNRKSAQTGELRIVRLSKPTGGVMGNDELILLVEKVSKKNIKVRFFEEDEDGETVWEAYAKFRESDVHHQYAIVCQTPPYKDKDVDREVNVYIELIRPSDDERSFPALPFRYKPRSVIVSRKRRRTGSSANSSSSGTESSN
Assay: as above
Conditions: dsDNA, one strand shown

In order of falling binding signal:
1. CCGATTAACATCAGGAAAGAACATGATGTTAATCGGGTCTTGATTCGCTTGACGCTGCTG  3.57 z-score
2. CCGATTAACATCAGGAAAAACACTGATGTTAATCGGGTCTTGATTCGCTTGACGCTGCTG  2.61 z-score
3. CCGATTAACATCAGGAAATAACATGATGTTAATCGGGTCTTGATTCGCTTGACGCTGCTG  2.04 z-score
4. CCGATTAACATCACAAATTTTCCTGATGTTAATCGGGTCTTGATTCGCTTGACGCTGCTG  2.01 z-score
5. CCGATTAACATCACGGAATGTACTGATGTTAATCGGGTCTTGATTCGCTTGACGCTGCTG  1.8 z-score
6. CCGATTAACATCACGTAAACTCCTGATGTTAATCGGGTCTTGATTCGCTTGACGCTGCTG  1.72 z-score
7. CCGATTAACATCAGGCCTTTCCATGATGTTAATCGGGTCTTGATTCGCTTGACGCTGCTG  1.71 z-score
8. CCGATTAACATCACAATAACGGGTGATGTTAATCGGGTCTTGATTCGCTTGACGCTGCTG  1.63 z-score
9. CCGATTAACATCACGTACATTCCTGATGTTAATCGGGTCTTGATTCGCTTGACGCTGCTG  1.63 z-score
10. CCGATTAACATCAGTTTTTTCCATGATGTTAATCGGGTCTTGATTCGCTTGACGCTGCTG  1.54 z-score
11. CCGATTAACATCAGGAAATTCACTGATGTTAATCGGGTCTTGATTCGCTTGACGCTGCTG  1.48 z-score
12. CCGATTAACATCAAGTACAACGGTGATGTTAATCGGGTCTTGATTCGCTTGACGCTGCTG  1.44 z-score
13. CCGATTAACATCAGGAAAAATACTGATGTTAATCGGGTCTTGATTCGCTTGACGCTGCTG  1.36 z-score
14. CCGATTAACATCACCCATTTCCGTGATGTTAATCGGGTCTTGATTCGCTTGACGCTGCTG  1.34 z-score
15. CCGATTAACATCAGTATTTTCCATGATGTTAATCGGGTCTTGATTCGCTTGACGCTGCTG  1.33 z-score
16. CCGATTAACATCACCCACGAGGGTGATGTTAATCGGGTCTTGATTCGCTTGACGCTGCTG  1.29 z-score
17. CCGATTAACATCATGGTACTTGTTGATGTTAATCGGGTCTTGATTCGCTTGACGCTGCTG  1.26 z-score
18. CCGATTAACATCAGGAAAAAAACTGATGTTAATCGGGTCTTGATTCGCTTGACGCTGCTG  1.23 z-score
19. CCGATTAACATCAAATTTTCCACTGATGTTAATCGGGTCTTGATTCGCTTGACGCTGCTG  1.2 z-score
20. CCGATTAACATCAAAAAACCGTTTGATGTTAATCGGGTCTTGATTCGCTTGACGCTGCTG  1.2 z-score
21. CCGATTAACATCACCGCAGCATGTGATGTTAATCGGGTCTTGATTCGCTTGACGCTGCTG  1.18 z-score
22. CCGATTAACATCAGGGTGTAGTTTGATGTTAATCGGGTCTTGATTCGCTTGACGCTGCTG  1.07 z-score
23. CCGATTAACATCACCCACGACGATGATGTTAATCGGGTCTTGATTCGCTTGACGCTGCTG  1.04 z-score
24. CCGATTAACATCAAAATTCCAATTGATGTTAATCGGGTCTTGATTCGCTTGACGCTGCTG  1.02 z-score
